Source: the supplement of paper PMC12494721
Structures can show the parent of a compound that is named as a salt.

Key:
Conditions in all cases: incubation time: 27 h, anaerobic, 37 °C;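 for the amine columns active = adjusted P below 0.05 in both replicates with a change the same way and a mean fold change under 0.8 or over 1.25; inactive = the rest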
[1] = test system: Clostridium sporogenes DSM 1664; assay: growth (OD595) fold change vs plate DMSO controls (fold change (ratio)); higher = more growth
Summary of the method: (§1)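 Absorbance at 595 nm was read after shaking the anaerobic mGAM cultures, which had grown in 96-well plates for 27 h at 37 °C. After blank subtraction and background correction against 20 µM compound solutions in water, a calibration factor of 5 gave OD values. Growth is the fold change against the median of the plate's DMSO controls. Values are the mean of 2 biological replicates, with fold changes above 1.5 set to NA.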

Escherichia coli IAI1 [2] = assay: as above
Summary of the method: as §1

[3] = test system: Klebsiella aerogenes DSM 30053; assay: as above
Summary of the method: as §1

[4] = test system: Ruminococcus gnavus DSM 108212; assay: as above
Summary of the method: as §1

[5] = test system: Klebsiella aerogenes DSM 30053; assay: fold change of Histamine concentration vs plate DMSO controls (fold change (ratio)); higher = more amine produced, active = hit call of the paper (significant change in both replicates, either direction)
Summary of the method: (§2)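 Anaerobic mGAM cultures of four gut bacterial strains were grown at 37 °C for 27 h in 80 µL wells, starting at OD 0.1 before 1:1 dilution. Compounds were at 20 µM final (sweeteners 50 µM). Whole cultures were extracted with cold acetonitrile/methanol containing 0.1% formic acid and centrifuged. Amines were quantified by LC–triple-quadrupole MS (dynamic MRM) against external calibration curves and drift-corrected within batch. Each value is the fold change versus plate DMSO controls, averaged over 2 biological replicates.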

[6] = test system: Clostridium sporogenes DSM 1664; assay: fold change of Tryptamine concentration vs plate DMSO controls (fold change (ratio)); higher = more amine produced, active = hit call of the paper (significant change in both replicates, either direction)
Summary of the method: as §2

[7] = test system: Ruminococcus gnavus DSM 108212; assay: as above
Summary of the method: as §2

Escherichia coli IAI1 [8] = assay: fold change of Putrescine concentration vs plate DMSO controls (fold change (ratio)); higher = more amine produced, active = hit call of the paper (significant change in both replicates, either direction)
Summary of the method: as §2

[9] = test system: Klebsiella aerogenes DSM 30053; assay: as above
Summary of the method: as §2

Escherichia coli IAI1 [10] = assay: fold change of Cadaverine concentration vs plate DMSO controls (fold change (ratio)); higher = more amine produced, active = hit call of the paper (significant change in both replicates, either direction)
Summary of the method: as §2

[11] = test system: Klebsiella aerogenes DSM 30053; assay: as above
Summary of the method: as §2

[12] = test system: Ruminococcus gnavus DSM 108212; assay: fold change of 2-Phenylethylamine concentration vs plate DMSO controls (fold change (ratio)); higher = more amine produced, active = hit call of the paper (significant change in both replicates, either direction)
Summary of the method: as §2

Row | Compound | growth [1] | growth (Escherichia coli IAI1 [2]) | growth [3] | growth [4] | fold change of Histamine concentration [5] | fold change of Tryptamine concentration [6] | fold change of Tryptamine concentration [7] | fold change of Putrescine concentration (Escherichia coli IAI1 [8]) | fold change of Putrescine concentration [9] | fold change of Cadaverine concentration (Escherichia coli IAI1 [10]) | fold change of Cadaverine concentration [11] | fold change of 2-Phenylethylamine concentration [12]
1 | COc1ccccc1N1CCN(CCCNc2cc(=O)n(C)c(=O)n2C)CC1 [Urapidil hydrochloride] (20 µM) | 0.984 | 0.934 | 1 | 0.999 | 0.993 (inactive) | 1.04 (inactive) | 0.977 (inactive) | 0.978 (inactive) | 1.01 (inactive) | 1.03 (inactive) | 1 (inactive) | 0.971 (inactive)
2 | COC(=O)Nc1nc2cc(C(=O)c3ccc(F)cc3)ccc2[nH]1 [Flubendazol] (20 µM) | 0.949 | 1.04 | 1.12 | 1.04 | 0.979 (inactive) | 1 (inactive) | 0.934 (inactive) | 0.943 (inactive) | 1.02 (inactive) | 0.956 (inactive) | 1.01 (inactive) | 0.919 (inactive)
3 | CC[N+](C)(C)c1cccc(O)c1 [Edrophonium chloride] (20 µM) | 1.07 | 1.06 | 1.01 | 1.17 | 1.07 (inactive) | 0.998 (inactive) | 1.14 (inactive) | 1.01 (inactive) | 1.03 (inactive) | 0.919 (inactive) | 1 (inactive) | 1.11 (inactive)
4 | COC(=O)N/N=C/c1c[n+]([O-])c2ccccc2[n+]1[O-] [Carbadox] (20 µM) | 0.00259 | 0.0346 | 0.0738 | 0.0392 | 0.0834 (active) | 0.00903 (active) | 0.0355 (active) | 0.388 (active) | 0.377 (active) | 0.187 (active) | 0.983 (inactive) | 0.0387 (active)
5 | O=C(OCCOCCO)c1ccccc1Nc1cccc(C(F)(F)F)c1 [Etofenamate] (20 µM) | 1.2 | 1.09 | 1.1 | 1.2 | 0.902 (inactive) | 0.955 (inactive) | 0.883 (inactive) | 1.05 (inactive) | 0.998 (inactive) | 1.02 (inactive) | 1.02 (inactive) | 0.861 (inactive)
6 | CCOC(=O)OC(C)OC(=O)[C@@H]1N2C(=O)[C@@H](NC(=O)[C@H](N)c3ccccc3)[C@H]2SC1(C)C (some centres not stated) [Bacampicillin hydrochloride] (20 µM) | 0 | 1.16 | 1.46 | 0.0946 | 1.02 (inactive) | 0.0203 (active) | 0.0343 (active) | 0.928 (inactive) | 1.07 (inactive) | 1.6 (active) | 1.05 (inactive) | 0.0374 (active)
7 | CCN1CCN(C(=O)N[C@@H](C(=O)N[C@@H]2C(=O)N3[C@@H]2SC(C)(C)[C@@H]3C(=O)O)c2ccccc2)C(=O)C1=O [Piperacillin sodium salt] (20 µM) | 0 | 0.563 | 1.07 | 0 | 0.706 (inactive) | 0.0439 (active) | 0.0274 (active) | 1.17 (inactive) | 1.06 (inactive) | 1.84 (active) | 1.03 (inactive) | 0.0313 (active)
8 | CCOC(=O)C1=C[C@@H](OC(CC)CC)[C@H](NC(C)=O)[C@@H](N)C1 [Oseltamivir phosphate] (20 µM) | 0.866 | 0.987 | 1.01 | 1.01 | 1.03 (inactive) | 1.05 (inactive) | 1.03 (inactive) | 1.02 (inactive) | 1 (inactive) | 1.03 (inactive) | 1 (inactive) | 1.05 (inactive)
9 | CN(C)CCCN1c2ccccc2Sc2ccccc21 [Promazine hydrochloride] (20 µM) | 1.02 | 0.959 | 0.962 | 1 | 1.05 (inactive) | 1.1 (inactive) | 0.823 (inactive) | 0.916 (inactive) | 0.995 (inactive) | 1.03 (inactive) | 0.983 (inactive) | 0.829 (inactive)
10 | CN(C)/N=N/c1[nH]cnc1C(N)=O [Dacarbazine] (20 µM) | 0.822 | 1 | 1.06 | 1.02 | 0.954 (inactive) | 1 (inactive) | 1.01 (inactive) | 0.984 (inactive) | 1.01 (inactive) | 0.993 (inactive) | 1.02 (inactive) | 1.05 (inactive)
11 | COc1ccc2cc([C@@H](C)C(=O)O)ccc2c1 [(R) Naproxen sodium salt] (20 µM) | 0.979 | 1.08 | 1.07 | 0.811 | 1.03 (inactive) | 1.07 (inactive) | 1.05 (inactive) | 0.951 (inactive) | 0.974 (inactive) | 0.956 (inactive) | 1 (inactive) | 1.11 (inactive)
12 | CN1C2CCCC1CC(NC(=O)c1nn(C)c3ccccc13)C2 (configuration not stated) [Granisetron] (20 µM) | 1.04 | 1.02 | 1.01 | 1.04 | 1.02 (inactive) | 1.04 (inactive) | 1.07 (inactive) | 1.05 (inactive) | 1 (inactive) | 0.999 (inactive) | 1.01 (inactive) | 1.08 (inactive)
13 | O=C(c1cc(O)c(O)c(O)c1)c1ccc(O)c(O)c1O [Exifone] (20 µM) | 1.09 | 1 | 0.934 | 0.904 | 1.06 (inactive) | 1.09 (inactive) | 1.03 (inactive) | 1.01 (inactive) | 0.998 (inactive) | 0.991 (inactive) | 1 (inactive) | 1.07 (inactive)
14 | O=C(O)c1cccnc1 [Niacin] (20 µM) | 0.979 | 1.07 | 1.01 | 0.963 | 0.97 (inactive) | 0.994 (inactive) | 1.03 (inactive) | 1 (inactive) | 1.03 (inactive) | 0.981 (inactive) | 1.02 (inactive) | 0.993 (inactive)
15 | Cc1ccc(/C(=C\CN2CCCC2)c2ccccn2)cc1 [Triprolidine hydrochloride] (20 µM) | 1.08 | 1.01 | 0.998 | 1.1 | 1.05 (inactive) | 1.02 (inactive) | 1.01 (inactive) | 1.09 (inactive) | 1.02 (inactive) | 0.797 (inactive) | 0.987 (inactive) | 0.986 (inactive)
16 | O=C(O)Cc1ccc(-c2ccccc2)cc1 [Felbinac] (20 µM) | 1 | 1.01 | 1.08 | 1.01 | 0.921 (inactive) | 0.994 (inactive) | 1.01 (inactive) | 1.03 (inactive) | 0.976 (inactive) | 0.989 (inactive) | 0.998 (inactive) | 1.01 (inactive)
17 | C=C1C[C@@]23CC[C@H]4[C@@](C)(CCC[C@@]4(C)C(=O)O[C@@H]4O[C@H](CO)[C@@H](O)[C@H](O)[C@H]4O)[C@@H]2CC[C@]1(O[C@@H]1O[C@H](CO)[C@@H](O)[C@H](O)[C@H]1O[C@@H]1O[C@H](CO)[C@@H](O)[C@H](O)[C@H]1O)C3 [Stevioside] (50 µM) | 0.957 | 1 | 0.995 | 0.976 | 0.984 (inactive) | 0.986 (inactive) | 0.947 (inactive) | 0.989 (inactive) | 0.863 (inactive) | 1.04 (inactive) | 1.1 (inactive) | 0.971 (inactive)
18 | COC(c1ccccc1)(c1ccccc1)[C@H](Oc1nc(C)cc(C)n1)C(=O)O [Ambrisentan] (20 µM) | 0.967 | 1.2 | 0.991 | 1.04 | 1.07 (inactive) | 1.01 (inactive) | 1.02 (inactive) | 1.21 (inactive) | 0.992 (inactive) | 0.985 (inactive) | 0.997 (inactive) | 1.01 (inactive)
19 | CC[N+](CC)(CC)CCC(O)(c1ccccc1)C1CCCCC1 (configuration not stated) [Tridihexethyl chloride] (20 µM) | 0.911 | 1 | 1.01 | 1.16 | 0.955 (inactive) | 1.17 (inactive) | 1.06 (inactive) | 0.812 (inactive) | 0.975 (inactive) | 0.857 (inactive) | 1.02 (inactive) | 1.03 (inactive)
20 | CC(C)C(=O)OCC(=O)[C@@]12O[C@H](C3CCCCC3)O[C@@H]1C[C@H]1[C@@H]3CCC4=CC(=O)C=C[C@]4(C)[C@H]3[C@@H](O)C[C@@]12C [Ciclesonide] (20 µM) | 1.08 | 1.12 | 1.01 | 1.17 | 1.02 (inactive) | 0.953 (inactive) | 0.966 (inactive) | 1.11 (inactive) | 0.999 (inactive) | 0.979 (inactive) | 0.99 (inactive) | 0.956 (inactive)
21 | COc1ccc2[nH]cc(CCNC(C)=O)c2c1 [Melatonin] (20 µM) | 0.916 | 0.932 | 1.06 | 0.789 | 0.94 (inactive) | 1.03 (inactive) | 1.01 (inactive) | 0.98 (inactive) | 0.999 (inactive) | 0.999 (inactive) | 1 (inactive) | 0.98 (inactive)
